Our source for the AC50 and outcome values is PubChem BioAssay (EPA / NIEHS).

For orientation: AC50 means the midpoint of the concentration-response curve, whichever way the signal moves.

For one assay, the system named is DIO1 (gene 1733). Description: CCTE_GLTED_hDIO1: CCTE's human Deiodinase 1 (DIO1) Inhibition Assay, Great Lakes Toxicology and Ecology Division (GLTED) Lab (AID 2283987; active means hit-call score of the fitted dose curve at least 0.9, where 1 is the maximum;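 further: isolated human DIO1 enzyme in a cell-free setup rather than cells; enzyme activity read as free iodide liberated from substrate via Sandell-Kolthoff colorimetry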). In outline: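 Inhibition of human deiodinase 1 is scored as reduced iodide liberation after a 3 h enzyme–chemical incubation, detected colorimetrically by the Sandell-Kolthoff reaction against DMSO controls.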

Assay [1] deals with Nucleoli Translocation, AR (gene 367) (UniProt P10275). Put plainly: UPITT_HCI_U2OS_AR_TIF2_Nucleoli_Antagonist: University of Pittsburgh U2OS Androgen Receptor-Transcriptional Intermediary Factor 2 (AR-TIF2) Antagonism High Content Imaging Assay for Nucleoli Translocation (AID 2283997; active means hit-call score of the fitted dose curve at least 0.9, where 1 is the maximum). A digest of the protocol:
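Antagonism is read as loss of nucleolar AR-RFP signal relative to DHT, imaged in U2OS cells also carrying GFP-TIF2. Compounds screened at 20 uM final, 0.2% DMSO; primary actives retested in triplicate.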

Assay [2] deals with Ratio of Nucleoli Translocation and Cytoplasm, AR (gene 367) (UniProt P10275). Description: UPITT_HCI_U2OS_AR_TIF2_Nucleoli_Cytoplasm_Ratio_Agonist: University of Pittsburgh U2OS Androgen Receptor-Transcriptional Intermediary Factor 2 (AR-TIF2) Agonism High Content Imaging Assay for Ratio of Nucleoli Translocation and Cytoplasm (AID 2284000; active means hit-call score of the fitted dose curve at least 0.9, where 1 is the maximum;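 further: hits raise the red nucleolar to cytoplasm ratio above vehicle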). A digest of the protocol:
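Compounds tested at 20 uM final in primary screen (0.2% DMSO) and 0.195-50 uM final in dose-response (0.5% DMSO). Imaging of human U2OS cells bearing RFP-AR and GFP-TIF2; endpoint is nucleoli/cytoplasm red signal ratio, positive direction relative to DMSO.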

The nature of assay [3]: CCTE_Simmons_MITO_basal_resp_rate: CCTE's HepG2 Seahorse XF Respirometric Screening Assay at Basal Respiratory State, Simmons Lab (AID 2284001). Conditions: actives raise or lower the signal. In outline:
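Basal-phase OCR in HepG2 cells, read at 6-min intervals across a 72-min run, with test compound injected at 125 nM–100 uM final (7 points). Fitted both directions against DMSO; three biological replicates per concentration.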

Assay [4] in a line: CCTE_Simmons_MITO_max_resp_rate: CCTE's HepG2 Seahorse XF Respirometric Screening Assay at Maximal Respiratory State [uncoupled], Simmons Lab (AID 2284002). To be noted: actives raise or lower the signal. A digest of the protocol:
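Read-out is oxygen consumption rate at maximal respiration, taken after FCCP uncoupling of compound-treated HepG2 cells. Seven final concentrations from 125 nM to 100 uM were tested, each in three biological replicates.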

The nature of assay [5]: CCTE_Simmons_MITO_inhib_resp_rate: CCTE's HepG2 Seahorse XF Respirometric Screening Assay at Inhibited Respiratory State [full ETC block], Simmons Lab (AID 2284006). To be noted: actives raise or lower the signal. A digest of the protocol:
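This endpoint is the respiration rate remaining after rotenone/antimycin A block, in HepG2 cells on a Seahorse XF96. Chemicals spanned 125 nM–100 uM final, in three biological replicates. OCR was read every 6 minutes for 72 minutes and compared with DMSO vehicle.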

In assay [6] the target is Nucleoli Translocation, AR (gene 367) (UniProt P10275). Put plainly: UPITT_HCI_U2OS_AR_TIF2_Nucleoli_Agonist: University of Pittsburgh U2OS Androgen Receptor-Transcriptional Intermediary Factor 2 (AR-TIF2) Agonism High Content Imaging Assay for Nucleoli Translocation (AID 2283998; active means hit-call score of the fitted dose curve at least 0.9, where 1 is the maximum). A digest of the protocol: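 Readout is red (AR-RFP) fluorescence localized to nucleoli, measured by high-content imaging and analysed for increase relative to DMSO. Compound series spanned 0.195 to 50 uM final in 0.5% DMSO.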

Assay [7] is described as follows: CCTE_Shafer_MEA_acute_spike_number: CCTE's Neural Acute Assay for Total Number of Spikes, Shafer Lab (AID 2284008). A digest of the protocol:
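Read-out is the total spike count over 40 min, expressed as percent change from each well's own pre-treatment baseline and fitted in the loss direction against DMSO. Rat cortical neurons were exposed at 0.03-40 uM on DIV 13 or 15.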

The nature of assay [8]: CCTE_Simmons_MITO_viability: CellTiter-Glo Viability Assessment for CCTE's HepG2 Seahorse XF Respirometric Screening Assay [post-hoc], Simmons Lab (AID 2284007; active means hit-call score of the fitted dose curve at least 0.9, where 1 is the maximum). In outline:
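Luciferase-coupled ATP read-out after the Seahorse run: HepG2 cells treated 90 minutes with test chemical, 7-point series of 125 nM–100 uM final, in triplicate biological runs. Vehicle DMSO; dichlone as positive control over 8 concentrations.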
On the technique in general: In ATP-based viability assays light output follows the ATP content of the culture.

Assay [9] can be described thus: CCTE_Harrill_HTTr_Viability_DMEM_12hr: (Pilot) CCTE's 12-hour Cell Viability Assessment for the High-Throughput Transcriptomics (HTTr) Platform, in MCF-7 cells cultured in DMEM + 10% fetal bovine serum, Harrill Lab (AID 2283974). A digest of the protocol:
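Propidium iodide dye exclusion imaged by high-content microscopy after 12 h chemical exposure (eight concentrations) of MCF-7 cells grown in DMEM plus 10% FBS; values fitted in both directions relative to DMSO.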

Assay [10] is described as follows: CCTE_Harrill_HTTr_Viability_DMEM_24hr: (Pilot) CCTE's 24-hour Cell Viability Assessment for the High-Throughput Transcriptomics (HTTr) Platform, in MCF-7 cells cultured in DMEM + 10% fetal bovine serum, Harrill Lab (AID 2283975). A digest of the protocol: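 Pilot study: propidium iodide dye exclusion, imaged by high content microscopy, after 24 h compound exposure (eight concentrations) in MCF-7 cultured in DMEM + 10% fetal bovine serum; DMSO served as negative control and baseline.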

The nature of assay [11]: CCTE_Harrill_HTTr_Viability_PRF_DMEM_6hr: (Pilot) CCTE's 6-hour Cell Viability Assessment for the High-Throughput Transcriptomics (HTTr) Platform, in MCF-7 cells cultured phenol red-free DMEM + 10% charcoal-stripped fetal bovine serum, Harrill Lab (AID 2283976). A digest of the protocol:
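Membrane integrity by high-content imaging of propidium iodide uptake, six hours after dosing with eight concentrations. Cells: MCF-7 grown in phenol red-free DMEM plus 10% charcoal-stripped serum; DMSO serves as baseline for bidirectional fits.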

The nature of assay [12]: CCTE_Harrill_HTTr_Viability_PRF_DMEM_12hr: (Pilot) CCTE's 12-hour Cell Viability Assessment for the High-Throughput Transcriptomics (HTTr) Platform, in MCF-7 cells cultured in phenol red-free DMEM + 10% charcoal-stripped fetal bovine serum, Harrill Lab (AID 2283977). In outline: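 Membrane integrity was scored via propidium iodide dye exclusion imaging, fitted in both directions relative to DMSO. Compounds ran as eight-point dilutions for 12 hours on MCF-7 grown in phenol red-free DMEM plus 10% charcoal-stripped serum.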

Assay [13] is described as follows: CCTE_Harrill_HTTr_Viability_PRF_DMEM_24hr: (Pilot) CCTE's 24-hour Cell Viability Assessment for the High-Throughput Transcriptomics (HTTr) Platform, in MCF-7 cells cultured in phenol red-free DMEM + 10% charcoal-stripped fetal bovine serum, Harrill Lab (AID 2283980). A digest of the protocol:
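Propidium iodide exclusion imaged at 24 h after dosing scores viability; cells were MCF-7 grown in phenol red-free DMEM plus 10% charcoal-stripped serum, tested in eight concentrations, fitted in both directions against DMSO.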

Assay [14] can be described thus: CCTE_Harrill_HTTr_Apoptosis_DMEM_6hr: (Pilot) CCTE's 6-hour Apoptosis Assessment for the High-Throughput Transcriptomics (HTTr) Platform, in MCF-7 cells cultured in DMEM + 10% fetal bovine serum, Harrill Lab (AID 2283981). A digest of the protocol: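 MCF-7 cells grown in DMEM + 10% FBS were exposed for 6 hours to an eight-point dilution series. CellEvent Caspase 3/7 Green signal was imaged; activity fitted bidirectionally against DMSO.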

Assay [15] is described as follows: CCTE_Harrill_HTTr_Apoptosis_DMEM_12hr: (Pilot) CCTE's 12-hour Apoptosis Assessment for the High-Throughput Transcriptomics (HTTr) Platform, in MCF-7 cells cultured in DMEM + 10% fetal bovine serum, Harrill Lab (AID 2283982). A digest of the protocol: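 Caspase-3/7 activity was measured by high-content imaging (CellEvent Caspase 3/7 Green) after a 12-hour exposure of MCF-7 cells grown in DMEM with 10% FBS. Eight-point concentration series, fitted bidirectionally against vehicle.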

Assay [16] can be described thus: CCTE_Harrill_HTTr_Apoptosis_DMEM_24hr: (Pilot) CCTE's 24-hour Apoptosis Assessment for the High-Throughput Transcriptomics (HTTr) Platform, in MCF-7 cells cultured in DMEM + 10% fetal bovine serum, Harrill Lab (AID 2283983). A digest of the protocol:
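Caspase-3/7 activity read by high-content imaging (CellEvent Green reagent) 24 h after dosing. MCF-7 cells grown in DMEM with 10% FBS received an eight-point concentration series; fits were bidirectional versus DMSO.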

The nature of assay [17]: CCTE_Harrill_HTTr_Apoptosis_PRF_DMEM_6hr: (Pilot) CCTE's 6-hour Apoptosis Assessment for the High-Throughput Transcriptomics (HTTr) Platform, in MCF-7 cells cultured phenol red-free DMEM + 10% charcoal-stripped fetal bovine serum, Harrill Lab (AID 2283984). In outline:
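Caspase-3/7 activity (CellEvent Green) read by high-content imaging 6 h after dosing, eight concentrations. Cells: MCF-7, phenol red-free DMEM with 10% charcoal-stripped serum. Curves fit both directions against DMSO.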

Assay [18] in a line: CCTE_Harrill_HTTr_Apoptosis_PRF_DMEM_24hr: (Pilot) CCTE's 24-hour Apoptosis Assessment for the High-Throughput Transcriptomics (HTTr) Platform, in MCF-7 cells cultured in phenol red-free DMEM + 10% charcoal-stripped fetal bovine serum, Harrill Lab (AID 2283986). In outline: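 Eight concentrations tested for 24 h on MCF-7 grown in charcoal-stripped serum, phenol red-free DMEM. High content imaging of CellEvent Caspase 3/7 Green signal gives apoptosis read-out, fitted both ways relative to DMSO.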

The structures appear in SMILES notation. Records with an inconclusive call do not appear. The source made the active and inactive calls. How the source made its calls, unless noted: active means hit-call score of the fitted dose curve at least 0.9, where 1 is the maximum; inactive means score below 0.9.

Sequence of Ratio of Nucleoli Translocation and Cytoplasm, AR (gene 367) (P10275 whole entry, looked up): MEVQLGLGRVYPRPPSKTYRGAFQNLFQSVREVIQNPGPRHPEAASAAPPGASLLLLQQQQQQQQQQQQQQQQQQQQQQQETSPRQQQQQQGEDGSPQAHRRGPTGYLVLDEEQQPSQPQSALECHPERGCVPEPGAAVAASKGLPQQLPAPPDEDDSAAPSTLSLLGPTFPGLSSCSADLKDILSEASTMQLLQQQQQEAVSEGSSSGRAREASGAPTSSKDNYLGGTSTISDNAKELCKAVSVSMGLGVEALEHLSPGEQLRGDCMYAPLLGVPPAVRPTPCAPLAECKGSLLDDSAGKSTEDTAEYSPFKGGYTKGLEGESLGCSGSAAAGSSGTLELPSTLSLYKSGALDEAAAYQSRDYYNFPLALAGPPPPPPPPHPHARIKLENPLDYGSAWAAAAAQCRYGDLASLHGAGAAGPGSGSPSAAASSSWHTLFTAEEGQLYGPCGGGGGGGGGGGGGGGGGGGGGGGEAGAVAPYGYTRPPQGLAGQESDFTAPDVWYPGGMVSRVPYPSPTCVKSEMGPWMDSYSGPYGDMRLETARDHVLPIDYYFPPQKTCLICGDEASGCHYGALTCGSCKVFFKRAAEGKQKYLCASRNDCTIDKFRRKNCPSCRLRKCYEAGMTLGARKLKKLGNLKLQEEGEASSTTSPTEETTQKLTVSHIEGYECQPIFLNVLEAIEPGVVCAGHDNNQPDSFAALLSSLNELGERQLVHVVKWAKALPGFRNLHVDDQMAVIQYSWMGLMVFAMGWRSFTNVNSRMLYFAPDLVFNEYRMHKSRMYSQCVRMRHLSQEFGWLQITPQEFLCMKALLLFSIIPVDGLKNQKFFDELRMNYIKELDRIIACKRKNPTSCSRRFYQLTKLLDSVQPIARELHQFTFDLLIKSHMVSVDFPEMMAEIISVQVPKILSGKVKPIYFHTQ
Sequence of Nucleoli Translocation, AR (gene 367) (P10275 whole entry, looked up): as above

`CCOc1cccc(-n2cc(C(=O)N3CCN(c4cc(C(=O)O)c5ccccc5c4)CC3)nc2-c2ccc(C)cc2)c1`: the AC50 is 151 µM (active) in the assay on DIO1 (gene 1733) and 78.4 µM (active) in [1]. Besides, the outcome in assay [2], in assay [3], in assay [4] and in assay [5] was inactive.
Turning to `CCCN(C1CCN(C(=O)C2CCNCC2)CC1)[C@@H]1CCc2ccc(OC)cc2C1`, the call in assay [1], in [6] and in [7] was inactive.
With `Cc1ccc(N)cc1O`, the AC50 was 37 µM (active) in assay [1], 50 µM (active) in assay [3], 60.5 µM (active) in assay [4] and 39.1 µM (active) in assay [5]. Also, the compound was classed as inactive in assay [6], in [2] and in assay [8].
Take `C1N2CN3CN1CN(C2)C3`: the outcome in assay [6] and in assay [2] was inactive.
In the case of `Fc1ccccc1[C@@H](F)COC1CCC(Nc2ncnc3[nH]ncc23)CC1` (stereo not given in full), the results for the AC50 in assay [1], in assay [3] and in assay [4] were 18.3 µM (active), 14.1 µM (active) and 13.8 µM (active), respectively. Besides, the result in assay [6], in [5] and in assay [8] was inactive.
In the case of `CC1(C)C(=O)N(Br)C(=O)N1Br`, the outcome in [1], in [6] and in assay [2] was inactive.
In the case of `O=C(CCCCCCCCc1cccnc1)N1CCC(C=C(c2ccccc2)c2ccccc2)CC1`, the compound was classed as inactive in assay [1], in [3], in [4] and in assay [5].
On to `CC(C)=CCCC(C)CCO` (stereo not given), for which the call in assay [1], in assay [6] and in [2] was inactive.
Consider `O=C(OC[C@H]1O[C@@H](OC(=O)c2cc(O)c(O)c(OC(=O)c3cc(O)c(O)c(O)c3)c2)[C@H](OC(=O)c2cc(O)c(O)c(OC(=O)c3cc(O)c(O)c(O)c3)c2)[C@@H](OC(=O)c2cc(O)c(O)c(OC(=O)c3cc(O)c(O)c(O)c3)c2)[C@@H]1OC(=O)c1cc(O)c(O)c(OC(=O)c2cc(O)c(O)c(O)c2)c1)c1cc(O)c(O)c(OC(=O)c2cc(O)c(O)c(O)c2)c1`, for which the concentration at half-maximal activity (AC50) with DIO1 (gene 1733) is 17.7 µM (active).
`Oc1ccc2c(c1)-c1ccccc1C2`: the half-maximal activity concentration (AC50) in [1] was 12 µM (active); in [6], 76.6 µM (active). In addition, the result in [2] was inactive.
Regarding `CCC(C)(C)C(=O)O[C@H]1C[C@@H](C)C=C2C=C[C@H](C)[C@H](CC[C@@H]3C[C@@H](O)CC(=O)O3)[C@H]21`, the outcome in assay [9], in assay [10], in assay [11], in [12], in assay [13] and in [14] was inactive. Moreover, the outcome in assay [15], in [16], in assay [17], in assay [18] and in assay [7] was inactive. The AC50 in the assay with DIO1 (gene 1733) is 49 µM (active).
For `On1ccccc1=S`, the result in assay [7] was inactive.
For `COc1ccc(/C=C/S(=O)(=O)NC(=O)c2ccc(C)cc2Cl)cc1`, the values for the AC50 in assay [3] and in [4] were 24.6 µM (active) and 15.2 µM (active), respectively. For the same compound, in assay [5], the compound was called inactive.
For `CC[C@H]1OC(=O)[C@H](C)[C@@H](O[C@H]2C[C@@](C)(OC)[C@@H](O)[C@H](C)O2)[C@H](C)[C@@H](O[C@@H]2O[C@H](C)C[C@H](N(C)C)[C@H]2O)[C@](C)(O)C[C@@H](C)C(=O)[C@H](C)[C@@H](O)[C@]1(C)O`, the compound was classed as inactive in [7].
